Measurements as given in PubChem BioAssay (NCI).
About 79,000 compounds went through this panel and 15% of them were active in at least one assay; those are over-represented in the sample as a whole. A number with no mark means an inactive call. Calls of active or inactive are those of the source. No stated cut-off is given here; in the data, active means growth inhibition above about 70%; inactive means the rest.

How the values were obtained:
[1] = NCI Yeast Anticancer Drug Screen. Data for the rad50 strain (AID 155);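 further: 0% = growth of vehicle-only cultures of the same strain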; details: S. cerevisiae rad50 strain growth inhibition, hits give high values
Procedure, shortened: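 Growth of the mutant yeast was measured after compound exposure and referenced to vehicle-treated cultures.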

[2] = NCI Yeast Anticancer Drug Screen. Data for the mec2-1 strain (AID 157); details: S. cerevisiae mec2-1 strain, hits give high values
Procedure, shortened: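 Using mec2-1 yeast: add compound, measure growth, express inhibition versus vehicle-treated cultures.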

[3] = NCI Yeast Anticancer Drug Screen. Data for the sgs1 mgt1 strain (AID 161);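 further: 0% = growth of cultures given vehicle only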; details: S. cerevisiae sgs1 mgt1 strain, hits give high values
Procedure, shortened: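 Growth of a repair-deficient yeast mutant was monitored after compound treatment and expressed as inhibition relative to vehicle-treated cultures.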

[4] = NCI Yeast Anticancer Drug Screen. Data for the cln2 rad14 strain (AID 165);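 further: 0% = growth equal to vehicle treated cultures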; details: S. cerevisiae cln2 rad14 strain, hits give high values
Procedure, shortened: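 Yeast strain cln2 rad14, bearing defects in cell cycle control and DNA repair, serves as the test system; values reflect growth inhibition compared with vehicle.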

[5] = NCI Yeast Anticancer Drug Screen. Data for the bub3 strain (AID 167); details: S. cerevisiae bub3 mutant strain, hits give high values
Procedure, shortened: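 Whole-cell yeast assay. The mutant strain was incubated with compounds, and growth inhibition was determined by comparison with vehicle-treated cells.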

[6] = NCI Yeast Anticancer Drug Screen. Data for the mlh1 rad18 strain (AID 175); details: S. cerevisiae mlh1 rad18 strain growth inhibition, hits give high values
Procedure, shortened: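 Steps: expose repair-defective yeast to compound; measure growth; express inhibition against vehicle-treated controls.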

[7] = at 5.0 µM (retest, dose inferred, filed as 0.5)
[8] = at 50.0 µM (retest, dose inferred, filed as 5.0)

| SMILES | growth inhibition [1, 7] | growth inhibition [1, 8] | growth inhibition ([1]; at 50.0 µM) | growth inhibition [2, 7] | growth inhibition [2, 8] | growth inhibition ([2]; at 50.0 µM) | growth inhibition [3, 7] | growth inhibition [3, 8] | growth inhibition ([3]; at 50.0 µM) | growth inhibition [4, 7] | growth inhibition [4, 8] | growth inhibition ([4]; at 50.0 µM) | growth inhibition [5, 7] | growth inhibition [5, 8] | growth inhibition ([5]; at 50.0 µM) | growth inhibition [6, 7] | growth inhibition [6, 8] | growth inhibition ([6]; at 50.0 µM) |
| --- | --- | --- | --- | --- | --- | --- | --- | --- | --- | --- | --- | --- | --- | --- | --- | --- | --- | --- |
| O=C1Nc2ccccc2NC(=O)C(=C(c2ccccc2)c2ccccc2)C1=C(c1ccccc1)c1ccccc1 | 95% (active) | 96% (active) | 46.9% | 94% (active) | 97% (active) | 97.8% (active) | 96% (active) | 98% (active) | 53.1% | 92% (active) | 96% (active) | 97.5% (active) | 95% (active) | 97% (active) | 98% (active) | 96% (active) | 96% (active) | 43.9% |
| COc1ccc(-c2cscc2N)cc1 | -7% | 72% (active) | 67.5% | -15% | 46% | 87.2% (active) | -9% | 38% | 51.9% | -6% | 89% (active) | 46.1% | -19% | 91% (active) | 92.2% (active) | -1% | 56% | 89% (active) |
| O=C(Cc1ccccc1)c1ccc(O)c(F)c1 | 4% | 79% (active) | 87.3% (active) | 6% | 85% (active) | 77.5% (active) | 6% | 72% (active) | 80.2% (active) | 4% | 68% | 72.4% (active) | 7% | 88% (active) | 82.5% (active) | 7% | 84% (active) | 83.7% (active) |
| COc1ccc(OC)c2c(C(=O)O)c(C(C)c3ccccc3)ccc12 (stereo not drawn) | -1% | 70% (active) | 85.8% (active) | 3% | 73% (active) | 91.2% (active) | 2% | 64% | 91.2% (active) | 1% | 74% (active) | 96.2% (active) | -6% | 65% | 81.7% (active) | 3% | 75% (active) | 92.3% (active) |
| O=C(NC(=S)Nc1ncc([N+](=O)[O-])s1)c1ccccc1C(=O)NC(=S)Nc1ncc([N+](=O)[O-])s1 | -5% | 78% (active) | 69.5% | 9% | 67% | 29.6% | 19% | 47% | 80.5% (active) | -6% | 40% | 19.4% | -6% | 96% (active) | 75.8% (active) | 4% | 87% (active) | 79.7% (active) |
| CC(=O)OC1CCC23COC(CC(C)C2C)C3(Br)C1 (stereo not drawn) | -5% | 12% | -19.5% | 13% | 8% | 4.2% | 2% | 8% | 1.4% | -2% | -5% | 52.3% | 6% | 1% | -4.55% | 3% | -4% | 1.7% |
